Source: PubChem
A selection: hits, their analogues and other compounds. The true share with any hit is near 8.8%.
HT1080 IDH1KD tx: qHTS for induction of synthetic lethality in tumor cells producing 2HG: qHTS for the HT-1080-IDH1KD cell line. HT-1080 IDH1 knockdown viability, ATP luminescence, 48 h. Potency, µM (top dose mostly 46.1 µM), for inactives: top-dose activity, negative = toxicity, usual class: cytotoxic. 360,000 compounds, 2% hits. AID 686971, 2013;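 note: potency is the fitted concentration of half-maximal effect; 0% = DMSO wells and -100% = cell-free medium wells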
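% activity derives from luminescence (CellTiter-Glo), normalised to DMSO and no-cell wells. HT-1080-IDH1KD cells, 750/well, had 48 h compound exposure at 37 °C.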
KB-3-1 tox: qHTS assay for MDR1-selective chemotherapeutics: Primary screen using the parental adenocarcinoma cell KB-3-1 | KB-3-1 viability, CellTiter-Glo ATP luminescence, 72 h | Potency, µM (top dose mostly 46.1 µM), hits mostly cytotoxic | 400,000 compounds, 1.4% hits; note: potency is the fitted concentration of half-maximal effect; nearly all actives have a fitted effect of over 60% in size
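Viability of parental KB-3-1 cells, measured by CellTiter-Glo luminescence, followed a 72 h incubation at 37 °C with pinned compounds in phenol-red-free DMEM containing 10% FBS.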
IL-1B inflam inh: qHTS for Inhibitors of Inflammasome Signaling: IL-1-beta AlphaLISA Primary Screen; THP-1 LPS/ATP IL-1B secretion, AlphaLISA, 16 h; hits give low values; activity change, % at 57.5 µM; AID 743279, 2014; 360,000 compounds, 4.7% hits; in the data active = activity change below about -50%; inconclusive = mostly about -30% to -49%
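Secreted IL-1B measured by AlphaLISA bead assay after 16 h compound exposure of THP-1 cells; compounds (final up to 57.5 uM) added 1 h before LPS (250 ng/mL) and ATP (1.25 mM) stimulation; lower signal means less secretion.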
HT1080-NT tox: qHTS for induction of synthetic lethality in tumor cells producing 2HG: qHTS for the HT-1080-NT fibrosarcoma cell line | HT-1080-NT fibrosarcoma viability, CellTiter-Glo ATP luminescence, 48 h | Potency, µM (series often up to 46.1 µM), inactives show at the top dose activity, negative = less viability, usual class: cytotoxic | 360,000 compounds, 1.6% hits | AID 686970, 2013;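 note: NT is the 2HG producing partner of a matched IDH1 knockdown line; potency is the fitted concentration of half-maximal effect; 0% = DMSO-treated cells and -100% = media-only wells without cells; nearly all actives have a fitted effect of over 55% in size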
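Toxicity toward the 2HG-producing NT line was scored as %Activity, normalised to DMSO and no-cell wells, from CellTiter-Glo luminescence after 48 hours' treatment.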
KB-V1 cytotox: qHTS assay for MDR1-selective chemotherapeutics: Primary screen using the drug-selected MDR subline cells KB-V1; KB-V1 MDR cells viability, CellTiter-Glo, 72 h; Potency, µM (series often up to 46.1 µM), usual class: cytotoxic; 400,000 compounds, 3.4% hits; AID 1347076, 2019; note: potency is the fitted concentration of half-maximal effect; nearly all actives have a fitted effect of over 60% in size
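Readout: CellTiter-Glo luminescence, 10 min after addition. Cells: KB-V1 MDR subline, 72 h at 37 degrees C with compound. Analysis: corrected, normalized data fitted to concentration-effect curves.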
* = called active by the depositor; i = inactive; ? = inconclusive; · = no result given; [ ] = dose if it differs, or a comment. Unless noted, calls come from the whole dose curve; as a rule, active = well fitted curve in the direction sought with a large enough effect; inconclusive = small, poorly fitted or top-dose-only effect, or another doubt; inactive = no such curve, though single readings can be large; an effect the other way counts as inactive or inconclusive. Unless noted, % is set by controls: 0 for no effect and ±100 for the full control effect.

SMILES	HT1080 IDH1KD tx	KB-3-1 tox	IL-1B inflam inh	HT1080-NT tox	KB-V1 cytotox
O=C(NCCc1ccccc1)C1(c2cccs2)CCOCC1	·	i	·	·	i
C#CCn1cc(/C=C2\NC(=O)NC2=O)c2ccccc21	?	i	32.6	?	?
CC1CCN(C(=O)CSc2nnc3c(n2)[nH]c2ccccc23)CC1	-10.9%	?	9.9	-10.9%	16.4µM*
CCCCN(C)c1c(C)nc2ccc(C(=O)Nc3cc(-c4ccccc4)ccc3OC)cn12	?	i	?	?	i
CCOC(=O)CCc1c(C)nc(-n2[nH]c(C)c(CCO)c2=O)[nH]c1=O	?	i	8.6	-0.4%	i
CN(CCOc1ccccc1Cl)Cc1ccccc1	11.4%	i	-19.5	0.1%	i
Cc1c(NC(=O)COC(=O)C2=COCCO2)cccc1[N+](=O)[O-]	3.8%	i	7.7	5.9%	i
C1=Cc2ccccc2/C1=C/c1ccc(/C=C2\C=Cc3ccccc32)cc1	·	i	·	·	i
O=C(N/N=C/c1ccc2c(c1)OCO2)c1cc(-c2ccncc2)nc2ccccc12	2.59µM*	5.8µM*	26.2	?	i
Cc1ccc(NC(=O)CSc2nc(=O)n(CCN(C)C)c3c2CCCC3)cc1Cl	?	i	-87.3*	-18.0%	i
CSCCC(NS(=O)(=O)c1ccc(Cl)cc1)C(=O)O (stereo not drawn)	2.9%	i	18.4	19.6%	i
Nc1nonc1-n1nnc(C(=O)N/N=C/c2ccc(OCc3ccccc3)cc2)c1CNc1ccccc1	?	i	39.0	?	i
CCc1ccc(C2=NNC(=Nc3c(C)n(C)n(-c4ccccc4)c3=O)SC2)cc1	1.4%	i	16.1	1.0%	?
COc1ccc(/C=N/NC(=O)c2cccnc2)cc1COc1ccc([N+](=O)[O-])cc1	6.51µM*	?	·	?	?
Cc1cc(NC(=O)CSc2ccc(-c3nc4cc(C)c(C)cc4[nH]3)cn2)no1	?	i	94.8	-22.2%	?
COc1ccc(C(=O)NCCN2C(=O)S/C(=C\c3cccnc3)C2=O)c(OC)c1OC	17.0%	i	-5.4	-2.9%	14.6µM*
Cc1ccc(C(=O)N2CCCN(c3nc4cc5c(cc4cc3C#N)OCO5)CC2)cc1	20.6µM*	?	18.4	?	23.1µM*
CN(CC(=O)Nc1ccc(Cl)cc1)C(=O)Cc1c(F)cccc1Cl	-10.7%	i	2.0	5.5%	i
Cc1nnc(SCCn2c(N3CC(C)CC(C)C3)nc3c2c(=O)n(C)c(=O)n3C)s1 (stereo not drawn)	16.2%	i	4.7	3.8%	20.6µM*
COc1ccc(/C=C2\SC(N3CCc4ccccc4C3)=NC2=O)cc1OC	?	?	-29.4	?	11.6µM*
Cn1c(=O)c2cc(NC(=O)NCc3ccc(Cl)cc3Cl)ccc2n1Cc1ccccc1	-5.3%	i	-59.9*	-1.0%	i
Cc1ccc(-c2nc(CSc3nc4ccccc4c(=O)n3CCO)cs2)cc1	-22.1%	i	-9.7	-26.0%	i
Cc1ccc(-c2nc(CCN3C(=O)c4ccccc4C3=O)cs2)cc1	10µM*	i	-4.3	?	13µM*
COc1cc(C(C(=O)NC2CCCCC2)N(C(=O)Cc2c[nH]c3ccccc23)c2ccccc2C)cc(OC)c1OC (stereo not drawn)	-2.3%	i	?	-19.4%	i
CCCCCCCC/C=C\CCCCCCCC(=O)NCCc1ccc(O)c(O)c1	23.1µM*	?	?	4.61µM*	?
CC(=O)c1cc(-c2ccccc2)n(CC(=O)N2CCC(C)CC2)c1C	-0.5%	i	2.2	20.3%	5.8µM*
O=C(Nc1cc(S(=O)(=O)N2CCOCC2)ccc1N1CCOCC1)c1ccc([N+](=O)[O-])s1	4.8%	?	?	-13.4%[9.24 µM]	?
Cc1cccc(N2CCN(S(=O)(=O)c3csc(C(N)=O)c3)CC2)c1C	·	20.6µM*	·	·	i
